Key:
Test in all cases: DAPPL (digital affinity profiling via proximity ligation, sequencing); 10 mM Tris-HCl pH 7.5, 50 mM NaCl, 1 mM DTT, 4% glycerol, room temperature, 30 min; GST-TFs on glutathione beads, 16-mer random dsDNA library, 0.1% formaldehyde crosslink after washing; high values mean tight binding
[1] = target: T1, FEV (Homo sapiens, UniProt Q99581 1-238); details: protein: recombinant; tags: N-terminal GST; dsDNA, one strand shown
T1 sequence: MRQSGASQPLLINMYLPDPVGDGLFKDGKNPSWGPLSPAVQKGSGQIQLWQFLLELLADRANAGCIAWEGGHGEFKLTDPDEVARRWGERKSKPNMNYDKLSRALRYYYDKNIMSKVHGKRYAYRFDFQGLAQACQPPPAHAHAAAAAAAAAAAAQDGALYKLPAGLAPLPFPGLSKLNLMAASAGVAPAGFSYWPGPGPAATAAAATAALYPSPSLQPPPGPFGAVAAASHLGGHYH
In short: (§1)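 GST fusions of human transcription factors were expressed in yeast and captured with glutathione beads. Once given DNA barcodes and pooled alongside a tag-only sample, they were incubated for 30 min at room temperature with 200 nmole of a random double-stranded 16-mer DNA library in Tris/NaCl/DTT/glycerol buffer, then washed, crosslinked (0.1% formaldehyde), proximity-ligated, PCR-amplified and sequenced on an Illumina NextSeq500. The binding signal of each hexamer is its read frequency for a factor divided by its frequency for the tag-only sample.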

[2] = target: ETV5 (Homo sapiens, UniProt P41161 1-510); details: protein: recombinant; tags: N-terminal GST; dsDNA, one strand shown
Chain of ETV5 (P41161 whole entry): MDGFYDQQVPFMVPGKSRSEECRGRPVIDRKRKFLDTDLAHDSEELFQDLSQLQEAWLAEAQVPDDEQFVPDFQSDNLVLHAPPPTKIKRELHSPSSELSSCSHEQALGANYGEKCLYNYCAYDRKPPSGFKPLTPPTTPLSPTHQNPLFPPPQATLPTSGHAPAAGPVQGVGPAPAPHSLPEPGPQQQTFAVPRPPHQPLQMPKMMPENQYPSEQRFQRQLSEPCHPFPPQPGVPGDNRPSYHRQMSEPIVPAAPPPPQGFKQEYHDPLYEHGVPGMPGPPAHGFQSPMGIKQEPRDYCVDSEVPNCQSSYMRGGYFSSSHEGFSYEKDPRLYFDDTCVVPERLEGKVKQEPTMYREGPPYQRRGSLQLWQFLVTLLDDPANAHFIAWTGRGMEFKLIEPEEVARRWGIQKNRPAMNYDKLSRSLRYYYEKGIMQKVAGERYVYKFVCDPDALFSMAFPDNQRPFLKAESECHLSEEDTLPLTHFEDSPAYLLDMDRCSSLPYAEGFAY
In short: as §1

[3] = target: HSF1 (Homo sapiens, UniProt Q00613 1-529); details: protein: recombinant; tags: N-terminal GST; chain copies: 3; dsDNA, one strand shown
Chain of HSF1 (Q00613 whole entry): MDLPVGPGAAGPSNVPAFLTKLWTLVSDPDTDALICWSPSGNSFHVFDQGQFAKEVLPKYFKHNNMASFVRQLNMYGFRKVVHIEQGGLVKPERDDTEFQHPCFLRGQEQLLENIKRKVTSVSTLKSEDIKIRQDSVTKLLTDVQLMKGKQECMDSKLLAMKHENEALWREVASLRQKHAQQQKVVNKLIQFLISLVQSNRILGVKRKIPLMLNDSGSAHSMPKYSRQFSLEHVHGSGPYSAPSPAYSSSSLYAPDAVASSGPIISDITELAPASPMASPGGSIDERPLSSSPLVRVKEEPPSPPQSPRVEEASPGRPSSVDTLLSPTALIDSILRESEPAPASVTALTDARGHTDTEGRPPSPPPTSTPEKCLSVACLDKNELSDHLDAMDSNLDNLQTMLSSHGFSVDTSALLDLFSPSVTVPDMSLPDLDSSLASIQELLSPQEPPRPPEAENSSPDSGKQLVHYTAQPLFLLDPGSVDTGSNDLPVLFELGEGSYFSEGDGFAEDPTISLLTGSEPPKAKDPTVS
In short: as §1

[4] = target: T2, SPIC (Homo sapiens, UniProt Q8N5J4 1-248); details: protein: recombinant; tags: N-terminal GST; dsDNA, one strand shown
T2 sequence: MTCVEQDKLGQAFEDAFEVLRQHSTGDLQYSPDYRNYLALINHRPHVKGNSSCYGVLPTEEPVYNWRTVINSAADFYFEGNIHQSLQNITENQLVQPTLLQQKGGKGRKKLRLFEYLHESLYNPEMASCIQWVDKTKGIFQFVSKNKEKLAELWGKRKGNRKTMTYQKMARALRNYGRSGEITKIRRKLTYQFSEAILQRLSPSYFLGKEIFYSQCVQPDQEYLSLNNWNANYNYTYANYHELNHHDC
In short: as §1

[5] = target: ELF4 (Homo sapiens, UniProt Q99607 1-663); details: protein: recombinant; tags: N-terminal GST; dsDNA, one strand shown
Chain of ELF4 (Q99607 whole entry): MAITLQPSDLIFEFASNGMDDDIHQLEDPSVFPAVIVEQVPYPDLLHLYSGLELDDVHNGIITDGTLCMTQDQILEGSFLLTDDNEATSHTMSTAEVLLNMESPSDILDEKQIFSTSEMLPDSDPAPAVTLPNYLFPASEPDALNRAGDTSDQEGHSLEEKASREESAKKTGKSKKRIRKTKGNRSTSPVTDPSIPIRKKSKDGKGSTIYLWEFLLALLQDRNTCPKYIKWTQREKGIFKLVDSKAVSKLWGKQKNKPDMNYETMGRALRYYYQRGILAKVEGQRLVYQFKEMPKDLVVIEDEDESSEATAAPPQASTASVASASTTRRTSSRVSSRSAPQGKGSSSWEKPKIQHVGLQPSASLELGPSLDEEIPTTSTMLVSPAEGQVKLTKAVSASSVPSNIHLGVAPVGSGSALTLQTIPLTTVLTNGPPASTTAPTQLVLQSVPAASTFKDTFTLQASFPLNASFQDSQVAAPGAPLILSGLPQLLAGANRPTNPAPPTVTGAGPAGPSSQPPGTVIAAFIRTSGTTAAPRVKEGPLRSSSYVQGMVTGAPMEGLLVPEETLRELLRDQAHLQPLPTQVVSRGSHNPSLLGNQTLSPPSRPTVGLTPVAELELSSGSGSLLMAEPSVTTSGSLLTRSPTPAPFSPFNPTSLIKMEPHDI
In short: as §1

[6] = target: T3, ELK4 (Homo sapiens, UniProt P28324-2 1-405); details: protein: recombinant; tags: N-terminal GST; dsDNA, one strand shown
T3 sequence: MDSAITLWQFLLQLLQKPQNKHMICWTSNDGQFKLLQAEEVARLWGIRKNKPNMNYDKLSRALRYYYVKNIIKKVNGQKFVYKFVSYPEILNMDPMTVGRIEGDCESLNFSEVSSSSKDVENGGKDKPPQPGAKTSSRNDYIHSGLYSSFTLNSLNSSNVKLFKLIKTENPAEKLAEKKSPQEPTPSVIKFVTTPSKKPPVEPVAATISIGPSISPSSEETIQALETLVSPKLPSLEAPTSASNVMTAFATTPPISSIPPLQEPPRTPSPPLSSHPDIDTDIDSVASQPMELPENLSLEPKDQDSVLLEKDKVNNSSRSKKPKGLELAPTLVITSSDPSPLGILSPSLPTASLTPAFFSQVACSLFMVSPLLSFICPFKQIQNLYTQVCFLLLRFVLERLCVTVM
In short: as §1

[7] = target: T4, ELF3 (Homo sapiens, UniProt P78545 1-371); details: protein: recombinant; tags: N-terminal GST; dsDNA, one strand shown
T4 sequence: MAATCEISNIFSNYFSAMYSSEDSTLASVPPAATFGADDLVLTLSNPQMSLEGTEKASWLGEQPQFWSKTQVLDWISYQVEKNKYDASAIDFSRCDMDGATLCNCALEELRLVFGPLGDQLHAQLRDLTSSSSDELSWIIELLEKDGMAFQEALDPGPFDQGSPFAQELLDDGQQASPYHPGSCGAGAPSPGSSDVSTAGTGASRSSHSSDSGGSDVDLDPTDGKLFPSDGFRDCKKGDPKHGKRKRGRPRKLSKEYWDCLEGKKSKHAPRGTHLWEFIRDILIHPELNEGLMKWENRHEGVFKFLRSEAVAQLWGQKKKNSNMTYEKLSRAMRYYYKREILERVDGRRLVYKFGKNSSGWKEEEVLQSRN
In short: as §1

[8] = target: CRX (Homo sapiens, UniProt O43186 1-299); details: protein: recombinant; tags: N-terminal GST; dsDNA, one strand shown
Chain of CRX (O43186 whole entry): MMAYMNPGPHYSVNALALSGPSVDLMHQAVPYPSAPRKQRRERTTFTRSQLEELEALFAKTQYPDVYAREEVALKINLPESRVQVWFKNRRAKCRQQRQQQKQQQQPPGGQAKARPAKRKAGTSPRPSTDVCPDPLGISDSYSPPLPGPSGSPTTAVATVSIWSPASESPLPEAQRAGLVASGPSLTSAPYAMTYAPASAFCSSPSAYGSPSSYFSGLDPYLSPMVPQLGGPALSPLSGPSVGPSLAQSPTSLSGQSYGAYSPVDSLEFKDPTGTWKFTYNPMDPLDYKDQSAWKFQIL
In short: as §1

[9] = target: ETV1 (Homo sapiens, UniProt P50549 1-477); details: protein: recombinant; tags: N-terminal GST; dsDNA, one strand shown
Chain of ETV1 (P50549 whole entry): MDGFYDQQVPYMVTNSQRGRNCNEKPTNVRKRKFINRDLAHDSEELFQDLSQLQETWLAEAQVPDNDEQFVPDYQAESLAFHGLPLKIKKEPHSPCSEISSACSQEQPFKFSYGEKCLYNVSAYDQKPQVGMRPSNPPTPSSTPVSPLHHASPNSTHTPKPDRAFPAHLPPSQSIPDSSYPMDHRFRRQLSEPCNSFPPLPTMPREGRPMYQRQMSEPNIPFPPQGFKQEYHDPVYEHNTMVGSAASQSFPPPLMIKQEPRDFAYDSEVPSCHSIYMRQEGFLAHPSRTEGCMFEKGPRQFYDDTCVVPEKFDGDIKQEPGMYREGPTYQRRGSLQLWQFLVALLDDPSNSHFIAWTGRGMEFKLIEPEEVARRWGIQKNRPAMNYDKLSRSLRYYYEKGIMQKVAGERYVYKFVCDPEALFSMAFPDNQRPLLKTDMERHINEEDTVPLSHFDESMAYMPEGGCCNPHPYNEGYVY
In short: as §1

[10] = target: T5, ERF (Homo sapiens, UniProt P50548 1-548); details: protein: recombinant; tags: N-terminal GST; dsDNA, one strand shown
T5 sequence: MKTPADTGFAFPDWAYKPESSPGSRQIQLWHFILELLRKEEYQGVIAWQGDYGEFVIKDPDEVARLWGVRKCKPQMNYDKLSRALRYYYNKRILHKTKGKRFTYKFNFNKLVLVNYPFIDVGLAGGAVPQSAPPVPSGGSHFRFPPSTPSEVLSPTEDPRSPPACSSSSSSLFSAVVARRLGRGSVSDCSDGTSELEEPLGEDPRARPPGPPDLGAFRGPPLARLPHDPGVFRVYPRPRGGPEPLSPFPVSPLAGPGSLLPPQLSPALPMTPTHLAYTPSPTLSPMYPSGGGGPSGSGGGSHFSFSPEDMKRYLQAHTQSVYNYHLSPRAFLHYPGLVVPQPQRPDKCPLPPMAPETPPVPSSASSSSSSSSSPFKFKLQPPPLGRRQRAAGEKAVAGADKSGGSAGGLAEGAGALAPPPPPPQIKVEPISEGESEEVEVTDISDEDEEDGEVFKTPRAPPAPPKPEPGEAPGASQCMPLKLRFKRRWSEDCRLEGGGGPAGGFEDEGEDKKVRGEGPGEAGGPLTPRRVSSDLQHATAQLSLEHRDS
In short: as §1

[11] = target: T6, ETV3L (Homo sapiens, UniProt Q6ZN32 1-361); details: protein: recombinant; tags: N-terminal GST; dsDNA, one strand shown
T6 sequence: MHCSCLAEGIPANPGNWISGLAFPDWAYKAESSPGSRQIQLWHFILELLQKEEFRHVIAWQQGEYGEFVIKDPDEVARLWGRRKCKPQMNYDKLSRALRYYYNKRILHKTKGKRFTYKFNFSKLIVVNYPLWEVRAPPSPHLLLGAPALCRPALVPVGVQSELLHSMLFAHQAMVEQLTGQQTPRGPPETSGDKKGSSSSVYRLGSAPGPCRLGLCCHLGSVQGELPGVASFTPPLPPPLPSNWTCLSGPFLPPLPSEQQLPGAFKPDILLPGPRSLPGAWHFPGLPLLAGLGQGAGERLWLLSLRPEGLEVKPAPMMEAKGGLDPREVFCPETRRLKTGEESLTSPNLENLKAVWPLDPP
In short: as §1

[12] = target: T7, ETS2 (Homo sapiens, UniProt P15036 1-469); details: protein: recombinant; tags: N-terminal GST; dsDNA, one strand shown
T7 sequence: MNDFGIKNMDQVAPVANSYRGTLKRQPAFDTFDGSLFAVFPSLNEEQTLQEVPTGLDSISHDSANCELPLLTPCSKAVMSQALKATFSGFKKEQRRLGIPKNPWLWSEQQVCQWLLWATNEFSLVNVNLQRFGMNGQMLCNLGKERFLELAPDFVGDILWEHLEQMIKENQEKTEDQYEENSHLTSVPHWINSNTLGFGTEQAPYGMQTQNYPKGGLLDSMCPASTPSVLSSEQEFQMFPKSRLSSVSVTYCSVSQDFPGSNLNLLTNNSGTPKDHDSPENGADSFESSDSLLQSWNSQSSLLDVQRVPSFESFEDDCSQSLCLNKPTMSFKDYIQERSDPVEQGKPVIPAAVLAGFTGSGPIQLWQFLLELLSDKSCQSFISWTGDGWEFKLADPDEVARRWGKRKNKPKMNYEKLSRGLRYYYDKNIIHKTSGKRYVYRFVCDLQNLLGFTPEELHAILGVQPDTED
In short: as §1

[13] = target: T8, ETV7 (Homo sapiens, UniProt Q9Y603 1-341); details: protein: recombinant; tags: N-terminal GST; dsDNA, one strand shown
T8 sequence: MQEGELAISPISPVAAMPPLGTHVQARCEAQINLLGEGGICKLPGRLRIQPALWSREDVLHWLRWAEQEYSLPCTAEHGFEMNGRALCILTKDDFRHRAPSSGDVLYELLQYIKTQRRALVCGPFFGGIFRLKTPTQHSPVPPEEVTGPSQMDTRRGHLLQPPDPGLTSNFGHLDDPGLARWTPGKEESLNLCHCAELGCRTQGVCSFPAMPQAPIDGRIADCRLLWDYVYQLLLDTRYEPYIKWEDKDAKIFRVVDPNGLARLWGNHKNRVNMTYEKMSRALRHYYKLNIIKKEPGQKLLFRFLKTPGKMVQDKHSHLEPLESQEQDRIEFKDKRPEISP
In short: as §1

[14] = target: T9, ELF5 (Homo sapiens, UniProt Q9UKW6-2 1-255); details: protein: recombinant; tags: N-terminal GST; dsDNA, one strand shown
T9 sequence: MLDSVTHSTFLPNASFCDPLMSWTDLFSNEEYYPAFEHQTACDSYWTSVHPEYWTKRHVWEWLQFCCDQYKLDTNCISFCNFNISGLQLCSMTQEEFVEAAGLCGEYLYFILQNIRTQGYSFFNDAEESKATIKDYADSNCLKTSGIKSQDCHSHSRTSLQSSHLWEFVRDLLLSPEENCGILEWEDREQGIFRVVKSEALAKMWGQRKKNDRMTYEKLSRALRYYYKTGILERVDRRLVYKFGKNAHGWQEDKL
In short: as §1

[15] = target: T10, ETV3 (Homo sapiens, UniProt P41162-2 1-143); details: protein: recombinant; tags: N-terminal GST; dsDNA, one strand shown
T10 sequence: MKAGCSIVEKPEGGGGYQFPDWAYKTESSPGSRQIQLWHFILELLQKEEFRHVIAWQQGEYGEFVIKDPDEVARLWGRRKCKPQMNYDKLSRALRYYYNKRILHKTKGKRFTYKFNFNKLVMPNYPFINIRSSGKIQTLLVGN
In short: as §1

[16] = target: ETV6 (Homo sapiens, UniProt P41212 1-452); details: protein: recombinant; tags: N-terminal GST; dsDNA, one strand shown
Chain of ETV6 (P41212 whole entry): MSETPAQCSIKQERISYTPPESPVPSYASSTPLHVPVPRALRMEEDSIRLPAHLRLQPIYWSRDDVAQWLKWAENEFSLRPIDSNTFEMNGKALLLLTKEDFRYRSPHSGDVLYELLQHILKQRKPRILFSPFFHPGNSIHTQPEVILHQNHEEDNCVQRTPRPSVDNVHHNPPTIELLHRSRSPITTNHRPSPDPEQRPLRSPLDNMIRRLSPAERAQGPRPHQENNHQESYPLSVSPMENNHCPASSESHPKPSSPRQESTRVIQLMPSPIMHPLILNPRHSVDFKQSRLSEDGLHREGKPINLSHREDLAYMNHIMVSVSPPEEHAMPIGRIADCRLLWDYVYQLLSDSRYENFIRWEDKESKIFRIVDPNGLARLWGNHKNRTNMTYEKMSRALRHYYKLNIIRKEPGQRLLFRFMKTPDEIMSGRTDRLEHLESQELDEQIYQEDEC
In short: as §1

[17] = target: T11, SPDEF (Homo sapiens, UniProt O95238 1-335); details: protein: recombinant; tags: N-terminal GST; dsDNA, one strand shown
T11 sequence: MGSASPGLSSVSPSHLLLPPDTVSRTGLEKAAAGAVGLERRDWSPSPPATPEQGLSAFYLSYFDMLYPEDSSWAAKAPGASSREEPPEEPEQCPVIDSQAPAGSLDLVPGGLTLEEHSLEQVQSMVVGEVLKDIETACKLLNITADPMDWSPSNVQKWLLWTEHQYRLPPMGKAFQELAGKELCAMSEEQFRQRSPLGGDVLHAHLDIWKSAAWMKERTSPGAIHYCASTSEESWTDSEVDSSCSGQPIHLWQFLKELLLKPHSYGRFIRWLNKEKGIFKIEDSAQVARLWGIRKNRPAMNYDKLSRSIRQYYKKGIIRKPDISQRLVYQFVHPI
In short: as §1

Sequence	binding signal [1]	binding signal [2]	binding signal [3]	binding signal [4]	binding signal [5]	binding signal [6]	binding signal [7]	binding signal [8]	binding signal [9]	binding signal [10]	binding signal [11]	binding signal [12]	binding signal [13]	binding signal [14]	binding signal [15]	binding signal [16]	binding signal [17]
CGAACT	1.16 fold enrichment (6-mer frequency, TF over GST control)	1.19 fold enrichment (6-mer frequency, TF over GST control)	1.48 fold enrichment (6-mer frequency, TF over GST control)	1.01 fold enrichment (6-mer frequency, TF over GST control)	1.12 fold enrichment (6-mer frequency, TF over GST control)	1.15 fold enrichment (6-mer frequency, TF over GST control)	1.02 fold enrichment (6-mer frequency, TF over GST control)	1.05 fold enrichment (6-mer frequency, TF over GST control)	1.1 fold enrichment (6-mer frequency, TF over GST control)	1.16 fold enrichment (6-mer frequency, TF over GST control)	1.12 fold enrichment (6-mer frequency, TF over GST control)	1.18 fold enrichment (6-mer frequency, TF over GST control)	1.15 fold enrichment (6-mer frequency, TF over GST control)	1.07 fold enrichment (6-mer frequency, TF over GST control)	1.18 fold enrichment (6-mer frequency, TF over GST control)	1.13 fold enrichment (6-mer frequency, TF over GST control)	
TCCCAA	1.17 fold enrichment (6-mer frequency, TF over GST control)	1.2 fold enrichment (6-mer frequency, TF over GST control)	1.11 fold enrichment (6-mer frequency, TF over GST control)	1.17 fold enrichment (6-mer frequency, TF over GST control)	1.24 fold enrichment (6-mer frequency, TF over GST control)	1.09 fold enrichment (6-mer frequency, TF over GST control)	1.16 fold enrichment (6-mer frequency, TF over GST control)	1.23 fold enrichment (6-mer frequency, TF over GST control)	1.2 fold enrichment (6-mer frequency, TF over GST control)	1.34 fold enrichment (6-mer frequency, TF over GST control)	1.23 fold enrichment (6-mer frequency, TF over GST control)	1.12 fold enrichment (6-mer frequency, TF over GST control)	1.11 fold enrichment (6-mer frequency, TF over GST control)	1.21 fold enrichment (6-mer frequency, TF over GST control)	1.16 fold enrichment (6-mer frequency, TF over GST control)	1.23 fold enrichment (6-mer frequency, TF over GST control)	1.18 fold enrichment (6-mer frequency, TF over GST control)

— PMC7862700, “An all-to-all approach to the identification of sequence-specific readers for epigenetic DNA modifications on cytosine”
